Molecules are shown by their SMILES. Where “and” joins values, the source holds several entries; their conditions need not be identical. Equal values may be shown once. In all, about 410,000 compounds went through this assay and about 3,100 (0.76%) were called active. The call rests on the fitted dose curve; in most records, active means well fitted cell-killing curve with a large enough effect; inactive means no such curve, though single readings can be large or run the other way. This excerpt belongs to a sample that is enriched for actives. The source holds several records for some structures; these can differ, active in one and inactive in another.

Results on 61 molecules are retold here after PubChem BioAssay AID588856 (National Center for Advancing Translational Sciences (NCATS), 2011).
Potency means the concentration at half of the fitted maximal effect.

The experiment in a line: qHTS for Inhibitors of TGF-b: Cytotox Counterscreen. The settings on record: HepG2 CAGA-GFP viability, ATP luminescence, 18 h; series mostly up to 46.1 µM; activity change, negative = cytotoxicity: at the top concentration. From the text: TGF-b is a main component in the TGF-b signaling pathway which plays diverse roles in cellular and development pathways. TGF-b is mediated by transcription factors called "Smads". Although the Smad-dependent pathway is the primary canonical TGF-b signaling mode, TGF-b1 can also activate alternative signaling pathways, including those involving MAPK (ERK, JNK and p38). This interaction may mediate or enhance Smad-dependent responses, or can exert Smad-independent effects. The complexity of this signaling cascade allows the TGF-b superfamily to perform unique, overlapping or redundant functions. We believe that targeting the TGF-beta pathway at the Smad-transcription factor level may eliminate the consequences of disrupting the entire pathway and offer specificity without affecting other signaling pathways. Smad3 is the primary transducer of TGF-b's signals and Smad3 regulates many functions attributed to TGF-b signaling. We hypothesize that Smad3 inhibitors will selectively eliminate Smad3-specific TGF-beta signals without undesired off-target effects. We aim to identify Smad3-small molecule antagonists using a quantitative high throughput screening (qHTS) approach.
A high-throughput assay was developed to screen the NIH Molecular Libraries Small Molecule Repository (MLSMR). This is a cell based assay, where TGF-b is tagged with GFP. This is a counterscreen that evaluates the cytotoxicity of the compounds that were screened in the primary cell-based screen (AID 588855).
MH087449NIH Chemical Genomics Center [NCGC]
NIH Molecular Libraries Probe Centers Network [MLPCN]
Assay Submitter (PI): Sushil Rane, National Institute of […]
Suspensions of trypsinized HEPG2 CAGA-GFP cells were dispensed into white, tissue culture-treated, solid 1536-well plates at 5uL/well (1000 cells/well final concentration) in DMEM medium supplemented with 1% FBS. Plates were incubated at 37 degrees C for 2 hours, after which 23 nL of compounds or DMSO were delivered to each well using a pin tool. One uL of recombinant TGF-beta in DMEM (1% FBS) was then dispensed (500 pg/mL final concentration), and plates were incubated at 37 degrees C for 18 hours. Two uL of CellTiter Glo (Promega), a luminescence-based viability reagent, was dispensed, followed by a 10 minute room temperature incubation. The plates were then measured on a PerkinElmer ViewLux plate reader for luminescence (clear filter) using a 5 second exposure. The %Activity was determined from the corrected luminescence values. Wells containing media only (no cells) were used to normalize %Activity of identified toxic compounds; media-only wells corresponded to 100%Activity (complete cell-killing), while DMSO-dosed cell controls were used to normalize 0%Activity (no toxicity).
Concentration-response curves were fitted to the signals arising from the resulting luminescence. The concentration-effect curves were then classified based on curve quality (r2), response magnitude and degree of measured activity, and compounds were subsequently categorized based on their curve class.
For orientation: Quantitative high-throughput screening tests each substance at several concentrations.
As to `CC(C)(C)OC(=O)N1CCC(c2c(C(=O)NCc3ccccn3)cnn2-c2ccc(F)cc2)CC1`, the “activity change, negative = cytotoxicity” value was -89.9% (inactive).

As to `Cc1cccc(C)c1-n1ncc(C(=O)NCCCN2CCCCC2)c1C1CCN(C(=O)OC(C)(C)C)CC1`, the “activity change, negative = cytotoxicity” value is -1.11% (inactive).

Turning to `CCOc1ccccc1N(CC)C(=O)Nc1cn(C)c(=O)c2ccccc12`, the “activity change, negative = cytotoxicity” value is -16.5% (inactive).

On to `CC(C)C(=O)NC(NC(=S)NC1CCS(=O)(=O)C1)C(Cl)(Cl)Cl` (stereo unspecified), for which the “activity change, negative = cytotoxicity” value is 6.42% (inactive).

As to `Cc1cccc2sc(N(CCCN(C)C)C(=O)CCS(=O)(=O)c3ccccc3)nc12`, the Potency is 7.08 µM (active).

For `CCOc1ccccc1NC(=O)CCn1cnnn1`, the “activity change, negative = cytotoxicity” value was 0.0324% (inactive).

For `CCOc1ccc(Nc2c(S(=O)(=O)c3ccccc3)cnc3ccccc23)cc1`, the “activity change, negative = cytotoxicity” value was -11.6% (inactive).

As for `CCCN(C(=O)Cn1ncc2c([nH]c3ccc(C)cc32)c1=O)c1ccccc1C`, the “activity change, negative = cytotoxicity” value is 4.59% (inactive).

With `CCN(CC)/[N+]([O-])=N/OCOC(=O)Cc1c(C)n(C(=O)c2ccc(Cl)cc2)c2ccc(OC)cc12`, the “activity change, negative = cytotoxicity” value is -23.8% (inactive).

Take `CCn1c(C)c(C)c2cc(C(=O)N3CCN(c4cccc(C)c4C)CC3)ccc21`: the Potency result is “inactive and 17.8 µM (active)”.

As to `CCOc1ccccc1CNC(=O)c1ccc2c(c1)nc1n2CCC(C)C1` (stereo unspecified), the “activity change, negative = cytotoxicity” value is 0.917% (inactive).

For `O=C(Cn1c(=O)nc(-c2ccccc2)c2cc(Cl)ccc21)NCc1ccc(Cl)cc1`, the “activity change, negative = cytotoxicity” value was -12.1% (inactive).

Regarding `O=C(CCl)Nc1cccc(CP(=O)(c2ccccc2)c2ccccc2)c1`, the Potency was 15.8 µM (active).

In the case of `CCN1CCN(c2ccc(/C=C/c3ccnc4ccccc34)cc2)CC1`, the “activity change, negative = cytotoxicity” value is -46.6% (inactive).

Regarding `CCCCn1nc(C(=O)Nc2cccc(C(=O)NC3CC3)c2)c2ccccc2c1=O`, the “activity change, negative = cytotoxicity” value was 0.488% (inactive).

On to `CCN1CCCC1CNC(=O)c1ccc2c(c1)NC(=O)/C(=C\c1ccccc1F)S2` (stereo unspecified), for which the Potency is 15.8 µM (active).

For `COc1cc2nc(NCC(C)c3ccccc3)n3nc(-c4ccccc4)nc3c2cc1OC` (stereo unspecified), the “activity change, negative = cytotoxicity” value was -2.39% (inactive).

As for `O=C(Nc1ccccc1Cl)N1CCC(CN2CCCC2)CC1`, the “activity change, negative = cytotoxicity” value was -7.37% (inactive).

As to `CCOC(=O)Nc1ccc(S(=O)(=O)N(C)C(C)C)cc1`, the “activity change, negative = cytotoxicity” value is 0.514% (inactive).

As for `Cc1csc[n+]1CCC1CCCCC1`, the “activity change, negative = cytotoxicity” value is -12.3% (inactive).

Regarding `CCn1cc(CN2CCC(C(=O)Nc3cccc(-c4cccc(Cl)c4)c3)CC2)c(C)n1`, the Potency was 12.6 µM (active).

Take `COc1cccc(CNn2cn[nH]c2=S)c1OCc1ccccc1`: the “activity change, negative = cytotoxicity” value was 2.29% (inactive).

For `COc1cccc(CNc2nccn(-c3ccc(OC)c(OC)c3)c2=O)c1`, the “activity change, negative = cytotoxicity” value is 4.25% (inactive).

Take `Cc1ccc(/C=N/NC(=O)COc2ccccc2-c2ccccc2)cc1`: the Potency is 10 µM (active).

With `COc1ccc(CN2CCCC(CNC(=O)c3ccc(F)cc3)C2)cc1OC` (stereo unspecified), the “activity change, negative = cytotoxicity” value was -8.02% (inactive).

On to `OC[C@@H]1O[C@H](n2cnc3c(SCc4ccccc4)ncnc32)[C@H](O)[C@H]1O`, for which the “activity change, negative = cytotoxicity” value was -22.8% (inactive).

As to `COc1ccccc1Nc1c2c(nc3ccc(NC(=O)/C=C/c4cc(OC)c(OC)c(OC)c4)cc13)CCCC2`, the Potency was 5.62 µM (active).

Consider `CCc1cccc(NC(=O)c2cc(-c3ccccc3)n[nH]2)c1`, for which the “activity change, negative = cytotoxicity” value was -12.5% (inactive).

Take `O=C(Nc1ccc2c(c1)OCCO2)C(C1CC1)N1CCC(Cc2ccccc2)CC1` (stereo unspecified): the Potency was 15.8 µM (active).

As for `Cc1ccc(CCNC(=O)c2ccc(CS(=O)(=O)Cc3cccc(C)c3)o2)cc1`, the “activity change, negative = cytotoxicity” value was -21% (inactive).

As to `Oc1c(C(c2ccc(F)cc2)N2CCN(Cc3ccccc3)CC2)sc2nc(-c3ccco3)nn12` (stereo unspecified), the “activity change, negative = cytotoxicity” value is -58.8% (inactive).

With `Cc1ccc(-c2nc(S(=O)(=O)c3ccc(C)cc3)c(N3CCCCCC3)o2)cc1`, the “activity change, negative = cytotoxicity” value was -18.7% (inactive).

In the case of `CC(C)c1ccc(NC(=O)Cn2nnc(C(=O)NCCc3ccccc3)c2N)cc1`, the “activity change, negative = cytotoxicity” value was -11.7% (inactive).

Consider `CC(C)(C)CN1C(=O)C(=O)NC[C@H]1Cc1cccc2ccccc12`, for which the “activity change, negative = cytotoxicity” value is 3.08% (inactive).

In the case of `COc1ccc(CNC(=O)C2=Cc3cccc(OC)c3OC2)cc1OC`, the “activity change, negative = cytotoxicity” value was 6.48% (inactive).

With `O=C(COc1ccccc1C(=O)Nc1ccccc1)Nc1cccc(F)c1`, the “activity change, negative = cytotoxicity” value is -3.03% (inactive).

On to `CCc1ccc(OCC(O)CN2CCN(CCO)CC2)cc1` (stereo unspecified), for which the “activity change, negative = cytotoxicity” value is -4.49% (inactive).

Consider `CCc1nc2ccc(C(=O)N3CCN(c4cc(Cl)ccc4C)CC3)cc2nc1CC`, for which the “activity change, negative = cytotoxicity” value is -30.6% (inactive).

Take `CCc1ccccc1NC(=O)c1ccc2nc(CCc3ccccc3)oc2c1`: the “activity change, negative = cytotoxicity” value was -22.8% (inactive).

Regarding `O=C(Cn1nc(Cc2cccnc2)c2ccccc2c1=O)N1CCN(c2ccccc2F)CC1`, the “activity change, negative = cytotoxicity” value is -35.2% (inactive).

Turning to `COc1ccc(N2CCN(CCNC(=O)c3nnc(Cc4c(F)cccc4Cl)o3)CC2)cc1`, the “activity change, negative = cytotoxicity” value was -11.4% (inactive).

`O=C1OC(C(=O)Nc2cccc(Br)c2)Cc2ccccc21` (stereo unspecified): the “activity change, negative = cytotoxicity” value was -14.8% (inactive).

`O=C1C2C(c3ccccc3)CC=CC2C(c2ccoc2)N1Cc1ccccc1` (stereo unspecified): the “activity change, negative = cytotoxicity” value was -20.3% (inactive).

Turning to `O=C(CSc1nccn1Cc1ccc(F)cc1)NCc1ccccc1`, the “activity change, negative = cytotoxicity” value was 2.14% (inactive).

On to `NCCCNC(=S)NCCCN(Cc1ccc(Cl)cc1)c1ccc(Br)cn1`, for which the Potency result was “inactive and 17.8 µM (active)”.

On to `CCCOc1ccc(NC(=O)CC2C(=O)N(c3ccccc3)C(=O)N2Cc2ccco2)cc1` (stereo unspecified), for which the “activity change, negative = cytotoxicity” value was -38.4% (inactive).

Take `CCC1CCCCN1S(=O)(=O)c1ccc(NC(=O)c2cc(=O)c3ccccc3o2)cc1` (stereo unspecified): the “activity change, negative = cytotoxicity” value was -20.4% (inactive).

Take `Cc1cccc(N2CCN(C(=O)c3cc4c(=O)oc5ccccc5c4s3)CC2C)c1` (stereo unspecified): the “activity change, negative = cytotoxicity” value is -22.6% (inactive).

In the case of `Cc1ccc(N(Cc2ccccc2O)C(=O)c2ccccc2F)cc1`, the “activity change, negative = cytotoxicity” value was -24.5% (inactive).

With `CCOc1ccccc1N(CC)C(=O)c1cc2ccc3cccnc3c2[nH]1`, the Potency is 12.6 µM (active).

Regarding `CCOC(=O)CSc1nc2c(c(=O)n(Cc3ccccc3Cl)c(=O)n2C)n1C`, the “activity change, negative = cytotoxicity” value is -17.5% (inactive).

For `CCOc1cc(C2c3c(-c4ccc(Br)cc4)n[nH]c3C(=O)N2c2ccc(Cl)cc2)ccc1O` (stereo unspecified), the Potency was 10 µM (active).

For `Cc1nnnn1/C(=C\c1ccccc1)C(=O)OCC(=O)N1CC2(C)CC1CC(C)(C)C2` (stereo unspecified), the Potency is 7.94 µM (active).

For `Cc1c(C)n(Cc2ccc(Cl)cc2)c2ccc(C(=O)N3CCN(c4ccccc4F)CC3)cc12`, the “activity change, negative = cytotoxicity” value was -37.6% (inactive).

As for `Cc1cccc2c1N(CCOc1ccccc1)C(=O)C2=O`, the “activity change, negative = cytotoxicity” value is 23.1% (inactive).

Regarding `COc1ccc(CCNCc2c(-c3ccccc3)n(C)c3ccccc23)cc1`, the Potency is 12.6 µM (active).

For the molecule `O=C(c1cccc(Br)c1)N1CCN(Cc2cc(=O)n3nc(-c4ccccc4)sc3n2)CC1`, the “activity change, negative = cytotoxicity” value is -18.3% (inactive).

As for `NC(c1csc(NC(=O)Nc2cccc(C(F)(F)F)c2)n1)C1CCCCC1` (stereo unspecified), the Potency was 8.91 µM (active).

For `CCN(Cc1ccccc1)Cc1c(O)ccc2c(=O)c(-c3ccc(Cl)cc3Cl)coc12`, the “activity change, negative = cytotoxicity” value was -1.33% (inactive).

With `CCCCC(CCCC)c1ccc(C=Nc2ccc(/C=C/c3ccnc4ccccc34)cc2)cc1`, the “activity change, negative = cytotoxicity” value was -13.4% (inactive).

Turning to `COc1ccc(CCN2C(=O)c3[nH]nc(-c4ccccc4O)c3C2c2ccc(C)cc2)cc1OC` (stereo unspecified), the “activity change, negative = cytotoxicity” value was -76.8% (inactive).
